Assay results reported in the supplement of paper PMC11732987, “Enantioselective OTUD7B fragment discovery through chemoproteomics screening and high-throughput optimisation” (Communications Chemistry, 2025).

What was measured:
Test in all cases: log2 ratio of Biotin-Ahx-Ub-VS probe labelling (fragment/DMSO); higher = less target engagement (more negative = stronger competition), active = hit call of the paper (q ≤ 0.05, log2 ratio ≤ -1)
Settings in all cases: compound concentration: 200 uM; treatment time: 3 h
[1] = target: T1, ALG13 (UniProt Q9NP73)
T1 sequence (whole entry): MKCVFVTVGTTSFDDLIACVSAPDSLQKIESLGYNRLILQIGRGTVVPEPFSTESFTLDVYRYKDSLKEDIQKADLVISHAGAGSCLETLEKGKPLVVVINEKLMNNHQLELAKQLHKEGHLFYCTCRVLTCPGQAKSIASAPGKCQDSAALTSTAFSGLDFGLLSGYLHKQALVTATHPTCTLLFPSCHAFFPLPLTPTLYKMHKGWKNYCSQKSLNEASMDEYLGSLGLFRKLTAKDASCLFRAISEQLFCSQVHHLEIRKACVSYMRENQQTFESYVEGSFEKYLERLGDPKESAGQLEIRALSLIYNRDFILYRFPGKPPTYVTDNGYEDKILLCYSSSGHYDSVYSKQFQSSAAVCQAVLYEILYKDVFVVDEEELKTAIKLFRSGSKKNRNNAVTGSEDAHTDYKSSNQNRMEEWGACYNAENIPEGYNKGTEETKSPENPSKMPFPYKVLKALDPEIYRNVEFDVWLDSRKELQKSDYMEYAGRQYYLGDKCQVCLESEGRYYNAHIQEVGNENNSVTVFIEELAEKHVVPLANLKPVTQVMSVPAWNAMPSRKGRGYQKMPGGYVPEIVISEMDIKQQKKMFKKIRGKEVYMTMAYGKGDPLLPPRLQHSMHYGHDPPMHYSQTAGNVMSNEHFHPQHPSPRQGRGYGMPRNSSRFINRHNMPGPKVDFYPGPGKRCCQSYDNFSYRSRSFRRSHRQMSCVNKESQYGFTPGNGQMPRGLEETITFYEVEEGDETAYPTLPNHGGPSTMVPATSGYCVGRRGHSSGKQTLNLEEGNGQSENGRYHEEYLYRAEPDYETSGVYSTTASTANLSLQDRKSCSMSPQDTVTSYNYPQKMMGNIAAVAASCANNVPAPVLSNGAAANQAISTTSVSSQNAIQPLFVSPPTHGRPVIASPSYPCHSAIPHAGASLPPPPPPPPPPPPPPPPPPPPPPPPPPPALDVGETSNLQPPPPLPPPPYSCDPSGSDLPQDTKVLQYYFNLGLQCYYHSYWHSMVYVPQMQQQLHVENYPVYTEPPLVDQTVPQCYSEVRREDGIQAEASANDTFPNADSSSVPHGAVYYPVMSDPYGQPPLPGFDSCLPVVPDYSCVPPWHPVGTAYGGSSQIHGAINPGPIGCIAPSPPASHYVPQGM
In short: (§1)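 Using Biotin-Ahx-Ub-VS at 0.5 µM final for 1 h, DUBs were labelled in HEK293T lysate (495 µg per sample) that had first been treated in triplicate with fragment at 200 µM or vehicle for 3 h. NeutrAvidin enrichment, LysC and trypsin digestion and diaPASEF LC-MS/MS followed. Spectronaut label-free quantities were global-median-normalised. Values are average log2 fragment/vehicle ratios by unpaired t-test, using proteins with ≥2 unique peptides.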

[2] = target: ATXN3 (UniProt P54252)
Sequence of ATXN3 (P54252 whole entry): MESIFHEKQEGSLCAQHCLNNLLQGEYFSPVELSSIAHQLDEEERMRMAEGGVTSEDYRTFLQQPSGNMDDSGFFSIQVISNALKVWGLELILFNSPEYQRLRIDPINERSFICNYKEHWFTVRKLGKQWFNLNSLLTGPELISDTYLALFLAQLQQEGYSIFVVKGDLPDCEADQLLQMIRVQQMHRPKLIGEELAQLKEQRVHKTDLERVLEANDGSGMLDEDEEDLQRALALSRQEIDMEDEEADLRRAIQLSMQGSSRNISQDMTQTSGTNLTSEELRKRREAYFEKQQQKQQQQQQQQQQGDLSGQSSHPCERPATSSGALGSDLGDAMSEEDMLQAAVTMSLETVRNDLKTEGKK
In short: as §1

[3] = target: T2, BAP1 (UniProt Q92560)
T2 sequence (whole entry): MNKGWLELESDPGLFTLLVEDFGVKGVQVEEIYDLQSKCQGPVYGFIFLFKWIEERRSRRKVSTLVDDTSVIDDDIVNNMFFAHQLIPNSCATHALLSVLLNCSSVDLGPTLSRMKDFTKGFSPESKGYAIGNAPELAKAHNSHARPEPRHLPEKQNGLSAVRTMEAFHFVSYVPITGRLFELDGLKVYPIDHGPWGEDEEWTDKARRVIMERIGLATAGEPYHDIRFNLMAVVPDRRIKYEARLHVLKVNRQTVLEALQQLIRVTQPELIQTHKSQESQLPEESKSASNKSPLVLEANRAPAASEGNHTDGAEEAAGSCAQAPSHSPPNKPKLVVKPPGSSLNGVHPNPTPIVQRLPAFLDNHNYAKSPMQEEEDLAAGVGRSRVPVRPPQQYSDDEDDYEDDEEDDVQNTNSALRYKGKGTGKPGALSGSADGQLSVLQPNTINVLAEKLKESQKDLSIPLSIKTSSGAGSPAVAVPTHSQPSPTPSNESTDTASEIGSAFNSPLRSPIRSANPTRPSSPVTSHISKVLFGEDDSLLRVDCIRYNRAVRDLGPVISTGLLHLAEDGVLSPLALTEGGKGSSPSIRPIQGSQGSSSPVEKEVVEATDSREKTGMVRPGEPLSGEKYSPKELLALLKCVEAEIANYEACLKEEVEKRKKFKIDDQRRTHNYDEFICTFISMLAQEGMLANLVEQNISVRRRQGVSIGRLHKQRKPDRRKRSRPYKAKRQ
In short: as §1

[4] = target: EIF3F (UniProt O00303)
Sequence of EIF3F (O00303 whole entry): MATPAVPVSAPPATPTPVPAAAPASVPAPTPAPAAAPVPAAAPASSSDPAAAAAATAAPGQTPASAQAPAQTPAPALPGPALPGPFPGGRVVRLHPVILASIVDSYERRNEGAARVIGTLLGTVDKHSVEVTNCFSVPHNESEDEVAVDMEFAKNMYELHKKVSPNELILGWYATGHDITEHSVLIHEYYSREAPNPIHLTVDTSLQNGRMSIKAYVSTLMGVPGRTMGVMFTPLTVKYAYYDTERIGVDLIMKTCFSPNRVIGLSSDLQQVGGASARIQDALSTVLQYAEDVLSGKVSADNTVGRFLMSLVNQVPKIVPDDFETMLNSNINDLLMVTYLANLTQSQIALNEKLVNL
In short: as §1

[5] = target: EIF3H (UniProt O15372)
Sequence of EIF3H (O15372 whole entry): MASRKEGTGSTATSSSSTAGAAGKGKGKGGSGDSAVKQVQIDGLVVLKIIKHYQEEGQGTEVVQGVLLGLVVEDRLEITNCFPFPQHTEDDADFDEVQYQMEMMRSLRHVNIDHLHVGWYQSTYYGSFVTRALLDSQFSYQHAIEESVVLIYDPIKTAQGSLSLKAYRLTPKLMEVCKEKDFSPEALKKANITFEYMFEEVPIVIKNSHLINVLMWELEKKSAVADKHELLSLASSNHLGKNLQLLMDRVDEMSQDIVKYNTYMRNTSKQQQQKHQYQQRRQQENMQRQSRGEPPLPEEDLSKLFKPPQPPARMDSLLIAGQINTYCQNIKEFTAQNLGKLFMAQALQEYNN
In short: as §1

[6] = target: T3, FAM105A (UniProt Q9NUU6)
T3 sequence (whole entry): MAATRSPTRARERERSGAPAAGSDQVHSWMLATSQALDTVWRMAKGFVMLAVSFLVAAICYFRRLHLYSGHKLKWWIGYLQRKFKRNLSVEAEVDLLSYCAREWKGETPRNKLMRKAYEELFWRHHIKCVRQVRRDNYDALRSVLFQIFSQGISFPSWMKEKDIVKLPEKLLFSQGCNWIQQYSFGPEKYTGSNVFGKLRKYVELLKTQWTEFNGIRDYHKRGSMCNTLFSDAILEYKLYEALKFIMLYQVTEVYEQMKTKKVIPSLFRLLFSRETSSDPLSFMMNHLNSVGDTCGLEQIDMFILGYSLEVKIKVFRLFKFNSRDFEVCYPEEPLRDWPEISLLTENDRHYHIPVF
In short: as §1

[7] = target: OTUB1 (UniProt Q96FW1)
Sequence of OTUB1 (Q96FW1 whole entry): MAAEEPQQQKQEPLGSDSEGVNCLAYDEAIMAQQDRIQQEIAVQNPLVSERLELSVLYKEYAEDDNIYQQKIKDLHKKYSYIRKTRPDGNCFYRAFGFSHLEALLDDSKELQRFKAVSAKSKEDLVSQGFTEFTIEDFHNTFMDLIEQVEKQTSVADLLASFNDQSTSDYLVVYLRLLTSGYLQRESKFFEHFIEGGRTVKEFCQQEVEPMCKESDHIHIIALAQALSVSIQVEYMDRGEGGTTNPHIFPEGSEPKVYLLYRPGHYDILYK
In short: as §1

[8] = target: T4, OTUD4 (UniProt Q01804)
T4 sequence (whole entry): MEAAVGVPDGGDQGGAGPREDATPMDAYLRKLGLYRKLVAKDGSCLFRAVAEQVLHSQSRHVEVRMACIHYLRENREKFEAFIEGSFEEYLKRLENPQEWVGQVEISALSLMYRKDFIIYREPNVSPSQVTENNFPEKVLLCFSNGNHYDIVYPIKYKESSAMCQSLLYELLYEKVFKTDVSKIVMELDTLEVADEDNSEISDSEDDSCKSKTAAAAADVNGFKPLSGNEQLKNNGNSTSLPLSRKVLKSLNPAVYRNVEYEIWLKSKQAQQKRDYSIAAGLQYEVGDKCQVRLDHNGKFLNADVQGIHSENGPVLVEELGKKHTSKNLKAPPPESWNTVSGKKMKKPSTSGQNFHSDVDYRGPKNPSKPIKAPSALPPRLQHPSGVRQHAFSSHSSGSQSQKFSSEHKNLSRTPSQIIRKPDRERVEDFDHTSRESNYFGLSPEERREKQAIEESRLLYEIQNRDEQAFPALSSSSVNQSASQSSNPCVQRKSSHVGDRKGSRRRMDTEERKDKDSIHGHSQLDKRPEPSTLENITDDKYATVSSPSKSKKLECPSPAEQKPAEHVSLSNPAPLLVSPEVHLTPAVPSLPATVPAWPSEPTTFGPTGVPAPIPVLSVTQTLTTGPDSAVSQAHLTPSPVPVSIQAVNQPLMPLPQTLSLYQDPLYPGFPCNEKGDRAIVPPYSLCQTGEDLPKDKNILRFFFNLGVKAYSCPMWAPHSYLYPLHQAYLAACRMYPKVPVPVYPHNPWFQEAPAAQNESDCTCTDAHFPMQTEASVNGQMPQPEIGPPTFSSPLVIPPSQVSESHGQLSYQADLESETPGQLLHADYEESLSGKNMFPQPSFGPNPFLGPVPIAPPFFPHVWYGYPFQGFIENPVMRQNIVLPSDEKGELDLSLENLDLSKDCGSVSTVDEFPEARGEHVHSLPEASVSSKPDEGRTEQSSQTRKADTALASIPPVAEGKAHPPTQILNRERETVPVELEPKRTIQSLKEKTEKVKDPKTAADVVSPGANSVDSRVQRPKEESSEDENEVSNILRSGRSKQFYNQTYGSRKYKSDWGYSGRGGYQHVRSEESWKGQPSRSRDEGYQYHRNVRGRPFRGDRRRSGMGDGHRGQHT
In short: as §1

[9] = target: T5, OTUD5 (UniProt Q96G74)
T5 sequence (whole entry): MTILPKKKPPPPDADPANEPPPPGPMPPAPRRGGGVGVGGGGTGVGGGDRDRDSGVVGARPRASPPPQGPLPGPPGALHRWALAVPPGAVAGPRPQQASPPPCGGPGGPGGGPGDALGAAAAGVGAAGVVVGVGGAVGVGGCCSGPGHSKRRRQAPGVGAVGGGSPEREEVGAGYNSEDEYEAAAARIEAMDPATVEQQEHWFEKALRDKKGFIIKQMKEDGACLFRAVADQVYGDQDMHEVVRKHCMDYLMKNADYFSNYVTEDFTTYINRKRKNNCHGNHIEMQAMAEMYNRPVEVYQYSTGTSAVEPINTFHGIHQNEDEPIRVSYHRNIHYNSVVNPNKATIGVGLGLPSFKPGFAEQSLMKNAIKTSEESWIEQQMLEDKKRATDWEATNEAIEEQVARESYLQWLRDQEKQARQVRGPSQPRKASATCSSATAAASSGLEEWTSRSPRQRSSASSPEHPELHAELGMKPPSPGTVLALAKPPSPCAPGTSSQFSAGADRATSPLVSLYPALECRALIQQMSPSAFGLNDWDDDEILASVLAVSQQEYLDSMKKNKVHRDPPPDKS
In short: as §1

Measured: log2 ratio of Biotin-Ahx-Ub-VS probe labelling

CC1CCc2onc(CNC(=O)CCl)c2C1 (centres undefined)
active: [3] -1.22
inactive: [1] 0.206 | [2] 0.065 | [4] -0.165 | [5] -0.00651 | [6] 0.123 | [7] 0.048 | [8] -0.0637 | [9] 0.0465
